Our source for the survival values is PubChem BioAssay AID463173 (ICCB-Longwood Screening Facility, Harvard Medical School, 2010).

In all, about 52,000 compounds went through this assay and about 1,700 (3.3%) were called active. No stated cut-off is given here; in the data, active means survival mostly below about 52% (no sharp cut-off); inactive means mostly above about 56%. For the sample, actives were picked, then their nearest neighbours and some compounds at random.

In this test the test system is Wild type. The test is described as follows: growth inhibition of S. aureus wild type versus tarO mutant, primary screen, teichoic acid synthesis inhibitors, RN4220, OD600 (AID 463173). The conditions noted are these: S. aureus RN4220 wild type/DeltatarO growth, OD600, 18 h, active compounds read low, screened at 18.75 µg/mL (by protocol).
Regarding `CCC(=O)N1CCc2cc(S(=O)(=O)NC(C(=O)NCc3ccccc3Cl)C(C)C)ccc21` (centres undefined), the survival is 84% (inactive).
To `Cc1ccc(C(=O)Nc2cccc(C(=O)OCc3cc(=O)n4nc(C5CC5)sc4n3)c2)cc1` belongs 55% (inactive); to `Cc1cccc(Cc2c(C)nc3c(-c4ccccc4)c(C)[nH]n3c2=O)c1`, 4% (active); to `Cc1ccc(CNS(=O)(=O)c2cc(Br)cc3c2N(C(=O)C2CC2)CC3)cc1`, 66% (inactive).
The value for `COc1ccc(CNC(=O)c2ccc(-c3nc(CSc4ccccc4)c(C)o3)cc2)cc1OC` was 77% (inactive); that for `CCCCN1C(=O)C(O)(CC(=O)c2ccc(C(C)(C)C)cc2)c2ccccc21` (centres undefined) was 3% (active).
Regarding `COCCCNC(=O)c1cc(-c2cccnc2)nc2ccccc12`, the survival was 118% (inactive).
For `Cc1c(Cl)cccc1-n1c(SCC(=O)NCc2ccccc2)nc2n[nH]c(C)c2c1=N`, the survival was 134% (inactive).
The value for `Cc1ccc(-c2onc(C)c2C)cc1S(=O)(=O)Nc1ccc(Cl)cn1` was 89% (inactive).
To `Cc1ccc(CCNC(=O)c2c(C)nn(-c3ccc(F)cc3)c2-n2cccc2)cc1` belongs 60% (inactive); to `Cc1ccc(-c2onc(C)c2C)cc1S(=O)(=O)NCc1ccco1`, 112% (inactive); to `O=C1C2=C(Nc3ncnn3C2c2ccccc2)c2ccccc21` (centres undefined), 114% (inactive).
To `Cc1cc(C)n2c(SCC(=O)N(C)C3CCCCC3)nnc2n1` belongs 101% (inactive); to `C=CCn1c(=O)[nH]c(=O)n(CC=C)c1=O`, 111% (inactive); to `O=S(=O)(c1ccc(F)cc1)N(CC(O)Cn1c2ccccc2c2ccccc21)c1ccccc1` (centres undefined), 63% (inactive).
For `COC(=O)c1cc(S(=O)(=O)N2CCN(c3ccc(C)cc3C)CC2)cn1C`, the survival was 65% (inactive).
The value for `CCOC(=O)Cc1ccc(NC(=O)N(C(C)C)C2CCN(C(C)=O)CC2)cc1` was 85% (inactive); that for `Cc1ccc(OCCn2c(CCNC(=O)C3CCCCC3)nc3ccccc32)cc1` was 65% (inactive); that for `CCSc1nsc(NC(=O)Nc2cccc(OC)c2)n1` was 95% (inactive).
To `CC(=O)Nc1cccc(NC(=O)CSc2ccc(-c3sc(-c4ccccc4)nc3C)nn2)c1` belongs 17% (active).
For the compound `O=C(Oc1ccc(Cl)cc1)c1cc(-c2ccc3c(c2)OCCO3)on1`, the survival was 108% (inactive).
As to `COc1ccc(-c2nnn3c2nc(NCc2ccc(C)cc2)c2ccccc23)cc1`, the survival was 85% (inactive).
In the case of `Cc1cc(C)cc(NS(=O)(=O)c2ccc3[nH]cc(C(=O)NC4CCCCC4)c(=O)c3c2)c1`, the survival is 27% (inactive).
As for `O=C(CCn1cnc2ccccc2c1=O)NCc1ccccc1Cl`, the survival is 98% (inactive).
The value for `Cc1ccc(-c2nn3c(-c4ccccc4)nnc3c3ccccc23)cc1` was 76% (inactive).
To `COC(=O)c1ccc(NC(=O)CSc2nc(=O)n(Cc3ccco3)c3c2CCC3)cc1` belongs 126% (inactive).
To `S=c1nc(CNc2ccccc2)[nH][nH]1` belongs 95% (inactive).
Regarding `CCNC(=O)c1cc2n(n1)CCCN(Cc1ccc(C)cc1)C2=O`, the survival was 22% (inactive).
The value for `CCOC(=O)c1c(S(=O)(=O)N2CCC(C(=O)Nc3ccc(C)cn3)CC2)c(C)n(C)c1C` was 70% (inactive); that for `O=C(NCCCN1CCN(c2ccccc2F)CC1)c1cc2c(s1)-c1ccccc1OC2` was 11% (active); that for `CC(C)OCCCNC(=O)Cn1ccc2cc(S(=O)(=O)N3CCCCCC3)ccc21` was 124% (inactive).
To `CCCCCCc1cc2cc(-c3nnc(-c4cccc(Cl)c4)o3)c(=O)oc2cc1O` belongs 72% (inactive); to `CCCCSc1nc(-c2cccc(OC)c2)nc2c1Cc1c(CO)cnc(C)c1O2`, 86% (inactive); to `Cc1ccc(CN2CCC(CNC(=O)Nc3ccc(C)c(C)c3)C2)cc1` (centres undefined), 94% (inactive).
The value for `Cc1ccc2c(c1)-c1ncc(C(=O)c3ccccc3O)cc1CO2` was -7% (active).
In the case of `CCOc1ccc(C(C)N)cc1` (centres undefined), the survival was 102% (inactive).
To `CCCCOc1ccccc1CC1C(=O)Nc2ccc(Br)cc21` (centres undefined) belongs 3% (active); to `O=C(Cn1nc(-c2nccc3ccccc23)oc1=O)N1CCCc2ccccc21`, 103% (inactive); to `O=C1COc2cc(S(=O)(=O)NCc3ccco3)c(Cl)cc2N1`, 73% (inactive).
In the case of `COc1ccc(-c2nnn3c2nc(N2CCCC(C)C2)c2ccccc23)cc1` (centres undefined), the survival is 0% (active).
The value for `COC(=O)Cn1c(C(O)c2ccccc2)nc2ccccc21` (centres undefined) was 97% (inactive); that for `Cc1cccc(CN2CCC(CNC(=O)c3c(C)oc4ncnc(N5CCCCC5)c34)CC2)c1` was 98% (inactive); that for `CCOc1ccc(S(=O)(=O)c2cc3cccc(OCC)c3oc2=O)cc1` was 81% (inactive).
Take `CCOc1ccc(Nc2c(S(=O)(=O)c3ccccc3)cnc3ccccc23)cc1`: the survival was 38% (inactive).
To `CN1CC2(C)CN(C(=O)c3ccccc3Cl)CC(C)(C1)C2` belongs 112% (inactive); to `COc1ccc(C)c2sc(N3CCN(C(=O)c4ccco4)CC3)nc12`, -1% (active).
To `Cc1ccc(CNC(=O)CCc2c(C)c3ccc(O)c(C)c3oc2=O)cc1` belongs 87% (inactive); to `Cc1ccc(S(=O)(=O)N2CCN(Cc3ccccc3Cl)CC2)cc1`, 19% (active).
To `CC1C(=O)Nc2ccc(S(=O)(=O)Nc3ccccc3Br)cc2NC1=O` (centres undefined) belongs 89% (inactive).
Regarding `Cc1ccc2oc(=O)n(Cc3ccccc3Cl)c2c1`, the survival is -2% (active).
To `Cc1cc(C)cc(OCC(=O)Nc2nc(-c3ccc(F)cc3)ns2)c1` belongs 89% (inactive).
To `Nc1cccc(-c2cn3ccsc3n2)c1` belongs 55% (inactive).
Regarding `O=C(Nc1ccccc1C(=O)OCc1cc(=O)n2c3c(sc2n1)CCCC3)c1ccc(Cl)cc1`, the survival was -3% (active).
Consider `Cc1ccc(-c2n[nH]c3c2C(c2cccc(O)c2)N(c2ccc(C(=O)O)cc2)C3=O)cc1` (centres undefined), for which the survival is 98% (inactive).
The value for `COc1ccc(/C=C\C(=O)NC2CC(=O)N(c3ccccc3)C2)cc1OC` (centres undefined) was 134% (inactive); that for `Cc1cc(-c2ccc(S(=O)(=O)N3CCN(c4ccc(Cl)cc4)CC3)s2)on1` was 136% (inactive); that for `Cc1cc(-n2c(C)nc3ccccc3c2=O)ccc1NC(=O)c1cccc([N+](=O)[O-])c1C` was -2% (active).
To `CCOC(=O)c1ccc(N2C(=O)c3n[nH]c(C)c3C2c2ccc(CC)cc2)cc1` (centres undefined) belongs 82% (inactive); to `CN(Cc1ccco1)C(=O)c1ccc2c(c1)N(Cc1ccccc1F)C(=O)c1ccccc1S2`, 115% (inactive).
With `COc1ccc2nc(N(Cc3cccnc3)C(=O)c3ccco3)sc2c1`, the survival is 70% (inactive).
To `Cc1ccccc1C(=O)Nc1sc2c(c1C(=O)NCc1ccco1)CCC(C(C)(C)C)C2` (centres undefined) belongs 88% (inactive); to `Cc1ccccc1OCCCCn1c(C2CC(=O)N(c3ccccc3Cl)C2)nc2ccccc21` (centres undefined), 59% (inactive).
The value for `O=C(NCCc1ccccc1)C(=O)NCC(c1ccco1)S(=O)(=O)c1cccs1` (centres undefined) was 75% (inactive).
`CC(CN1CCCC1)OC(=O)c1ccc(F)cc1` (centres undefined): the survival was 109% (inactive).
On to `CCOc1ccccc1NC(=O)CN(c1cc(C)cc(C)c1)S(=O)(=O)c1c(C)nn(C)c1C`, for which the survival was 69% (inactive).
`O=C(Nc1c(C(=O)N2CCOCC2)cnn1-c1ccccc1)c1ccccc1F`: the survival was 104% (inactive).
To `CCCC(=O)Nc1nnc(SCc2cc(=O)c3cc(C)ccc3[nH]2)s1` belongs 70% (inactive); to `COc1ccc(CNC(=O)C(Cc2ccccc2)NS(=O)(=O)c2ccc3c(c2)CCN3C(C)=O)cc1` (centres undefined), 127% (inactive).
To `CCN(CC)c1ccc(NC(=O)CN2C(=O)c3cccnc3Sc3ccccc32)c(C)c1` belongs -4% (active); to `Oc1c(C(c2ccccc2)N2CCN(Cc3ccccc3)CC2)sc2nc(-c3ccco3)nn12` (centres undefined), 10% (active); to `COC(=O)c1c(NC(=O)CCCOc2ccc(C(C)(C)C)cc2)sc2c1C(C(=O)OC)CC2` (centres undefined), -2% (active).
The value for `C#CCn1c(COc2ccccc2C)nc2ccccc21` was 115% (inactive).
`Cc1ccc(-c2nc(C)c(CCNS(=O)(=O)c3ccc(F)c(C(F)(F)F)c3)s2)cc1`: the survival is -6% (active).
To `COc1cc(OC)c(NC(=O)c2cn(C3CCCC3)c(=O)c3c2c2ccccc2n3C)cc1Cl` belongs 80% (inactive).
To `CCCS(=O)(=O)Nc1cccc(-c2cn3ccsc3n2)c1` belongs 159% (inactive).
To `CC(=O)Nc1ccc(N2CCN(Cc3ccccc3)CC2)cc1` belongs 106% (inactive); to `Cc1cccc(OCC(=O)N(Cc2cccc(Cl)c2)Cc2ccco2)c1C`, 85% (inactive).
With `Cc1ccc2c(c1)-c1ncc(C(=O)c3cc(Br)ccc3O)cc1CO2`, the survival was 56% (inactive).
The value for `Cc1ccc(C2Nc3cc(C)c(C)cc3-n3c(-c4ccccc4)c4c(=O)n(C)c(=O)n(C)c4c32)o1` (centres undefined) was 77% (inactive).
On to `CCN(CC)C(=O)CSc1nc2ccccc2c(=O)n1CC`, for which the survival was 107% (inactive).
The value for `Cc1cccc(Cn2cccc2CNS(=O)(=O)c2ccc(Br)cc2)c1` was 64% (inactive).
To `COc1ccc(OC)c(NC(=O)c2cc(S(=O)(=O)NCCc3ccc(Cl)cc3)ccc2F)c1` belongs 79% (inactive); to `COc1ccc(-c2nnc(SCc3cccc(Cl)c3)o2)cc1`, 13% (active); to `CC(C)c1ccc(NS(=O)(=O)c2ccc3[nH]cc(C(=O)NC4CCCC4)c(=O)c3c2)cc1`, 7% (active).
To `Cc1ccc(NC2=NCC(=O)N2C2CCCC2)cc1C` belongs 104% (inactive); to `COc1ccccc1NC(=O)c1c(NC(=O)c2cccs2)sc2c1CCC(C(C)(C)C)C2` (centres undefined), 118% (inactive); to `Oc1c(C(c2ccc(F)cc2)N2CCN(Cc3ccccc3)CC2)sc2nc(-c3ccco3)nn12` (centres undefined), 89% (inactive).
For the compound `Cc1ccc2oc3c(c(=O)c2c1)C(c1ccccc1F)N(CCCN1CCOCC1)C3=O` (centres undefined), the survival is 71% (inactive).
Regarding `CCc1ccc(NC(=O)Cc2c(C(=O)O)c(C)cn2C)cc1`, the survival is 76% (inactive).
